Compound activity from PubChem BioAssay.
G9a inh: inhibitors of human histone lysine methyltransferase G9a; G9a H3K9 monomethylation, AlphaScreen, 2 h; Potency, µM (top dose mostly 102 µM), actives largely listed as inhibitors; Q96KQ7; 8.8% of 350,000 active; note: nearly all actives have a fitted effect of over 75% in size
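AlphaScreen read-out: biotin-H3K9 peptide (500 nM) methylation by 20 nM enzyme with 20 uM SAM, 2 h at room temperature after 15 min compound preincubation; anti-monomethyl H3K9 antibody plus donor/acceptor beads, 10 min dark.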
BAZ2B block: inhibitors of human BAZ2B bromodomain; AlphaScreen BAZ2B-H3K14Ac peptide displacement; Q9UIF8; AID 504333; 4.4% of 360,000 active; Potency, µM (highest dose often 114 µM), actives largely listed as inhibitors; note: nearly all actives have a fitted effect of over 60% in size
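Complex of BAZ2B and biotin-H3K14Ac (50 nM apiece) forms over 30 min at RT, then faces library compounds up to 110 uM for another 30 min; AlphaScreen beads added, 20 min dark incubation, luminescence read.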
PI5P4Ka inh: PI5P4K alpha (human) kinase inhibition. PI5P4Kalpha enzyme, ADP-Glo luminescence, 60 min; active compounds read low. 1.2% of 330,000 active. max response, %; active = max response of -50% or lower; inconclusive = between -30% and -50%; inactive = -30% or higher; note: value at the top dose of about 77 µM
Target sequence (P48426 whole entry, looked up): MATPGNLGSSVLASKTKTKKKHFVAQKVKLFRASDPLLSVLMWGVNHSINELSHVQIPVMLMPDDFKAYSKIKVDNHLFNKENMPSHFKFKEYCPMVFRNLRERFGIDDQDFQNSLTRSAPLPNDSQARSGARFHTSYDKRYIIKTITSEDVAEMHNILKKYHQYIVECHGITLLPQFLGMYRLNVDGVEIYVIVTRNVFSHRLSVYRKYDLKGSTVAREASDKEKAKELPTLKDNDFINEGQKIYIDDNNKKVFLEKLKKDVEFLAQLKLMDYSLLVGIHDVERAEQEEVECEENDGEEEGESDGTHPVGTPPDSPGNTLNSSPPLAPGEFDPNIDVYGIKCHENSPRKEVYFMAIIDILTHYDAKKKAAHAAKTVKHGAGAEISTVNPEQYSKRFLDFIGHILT
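ADP-Glo luminescence end-point read after a 60 min room-temperature kinase reaction of PI5P4Kalpha plus substrate, initiated with ATP at 5 microM final. Buffer: 0.038 M HEPES pH 7.4, EGTA, 0.1% CHAPS, 5% DMSO.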
PLK1 PBD block: inhibitors of human PLK1 polo-box domain binding; P53350; AID 720504; Potency, µM, most hits filed as inhibitors; 2.8% of 360,000 active; Plk1 PBD binding of FITC phosphopeptide, fluorescence polarization; note: series mostly up to about 57 µM; nearly all actives have a fitted effect of over 65% in size
JMJD2A Tudor: inhibitors of human JMJD2A Tudor domain; 4.4% of 390,000 active; AlphaScreen JMJD2A-Tudor / H3K4me3 peptide binding; AID 504339; Potency, µM (top dose mostly 114 µM), most hits filed as inhibitors; note: nearly all actives have a fitted effect of over 50% in size
HP1b chromo inh: HP1-beta chromodomain-methylated histone interaction inhibition; 0.56% of 390,000 active; Potency, µM (doses to about 114 µM), hits mostly inhibitors; AlphaScreen HP1-beta / biotin-H3K9me3 peptide binding; P83916; AID 540317; note: nearly all actives have a fitted effect of over 70% in size
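HP1-beta protein (50 nM final) preincubated 30 min at room temperature with biotinylated H3(1-18)K9me3 peptide (50 nM) in PBS pH 7.4, 0.01% Tween-20, then compound added for 30 min. AlphaScreen streptavidin donor/nickel chelate acceptor beads (10 ug/mL final), 30 min dark, luminescence read.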
Hits are given with their value; [ ] = dose if it differs, or a comment. Sampled rows, rich in hits. Any-hit rate of the full collection: about 12%. Unless noted, calls come from the whole dose curve; as a rule, active = well fitted curve in the direction sought with a large enough effect; inconclusive = small, poorly fitted or top-dose-only effect, or another doubt; inactive = no such curve, though single readings can be large; an effect the other way counts as inactive or inconclusive.

What do the screens show for `Cc1ccc[n+](-c2[nH]c(=O)sc2/C=N/N=C(\[O-])c2cccnc2)c1`?
G9a inh: inconclusive; BAZ2B block: inactive; PI5P4Ka inh: inactive; PLK1 PBD block: inactive; JMJD2A Tudor: inactive; HP1b chromo inh: inactive

What do the screens show for `O=C(O)CSc1ccn(Cc2ccccc2)c1`?
PI5P4Ka inh: inactive; PLK1 PBD block: inactive

Results for CCNc1nc(NCC)nc(N/N=C/c2ccc(N(C)C)cc2)n1 ?
G9a inh: 50.1µM; BAZ2B block: 44.7µM; PI5P4Ka inh: inactive; PLK1 PBD block: inactive; JMJD2A Tudor: inconclusive; HP1b chromo inh: inactive

How did CCOC(=O)c1cc(-c2ccc(N3CCOCC3)cc2)nn1-c1ccccc1C(=O)O do in these assays?
BAZ2B block: 12.6µM; PI5P4Ka inh: inconclusive; PLK1 PBD block: 18.9µM; JMJD2A Tudor: 3.16µM; HP1b chromo inh: inconclusive

Results for CC(C)(O)C(=O)NNC(=S)Nc1cccc(C(F)(F)F)c1 ?
G9a inh: 7.9µM; BAZ2B block: inactive; PI5P4Ka inh: inactive; PLK1 PBD block: inactive; JMJD2A Tudor: inactive; HP1b chromo inh: inactive

What do the screens show for `COc1cccc(NC(=O)CSc2nnc(NC(=O)NC3CCCCC3)s2)c1`?
G9a inh: inactive; BAZ2B block: inactive; JMJD2A Tudor: inactive; HP1b chromo inh: inactive

Results for COc1ccccc1CNC(=O)c1ccc2c(=O)n(CCCN3CCCC3=O)c(=S)[nH]c2c1 ?
G9a inh: inactive; BAZ2B block: inconclusive; PI5P4Ka inh: inactive; PLK1 PBD block: inactive; JMJD2A Tudor: inactive; HP1b chromo inh: inactive

What do the screens show for `CC(C)(C)C(=O)c1sc(Nc2ccccc2)nc1N`?
G9a inh: 25µM; BAZ2B block: 50µM; PLK1 PBD block: inactive; JMJD2A Tudor: 56µM; HP1b chromo inh: inconclusive

How did O=C1C(Cl)=C(NCCN2CCOCC2)C(=O)c2ccccc21 do in these assays?
G9a inh: inconclusive; BAZ2B block: inactive; PI5P4Ka inh: inactive; PLK1 PBD block: inactive; JMJD2A Tudor: inactive; HP1b chromo inh: inconclusive

How did O=Nc1c(O)n(Cc2ccccc2)c2ccccc12 do in these assays?
G9a inh: inactive; BAZ2B block: inactive; PI5P4Ka inh: inactive; PLK1 PBD block: inactive; JMJD2A Tudor: inactive[11.4 µM]; HP1b chromo inh: inactive

Results for Cc1ccccc1C(=O)NCC(=O)OCC(=O)NC(C)C1CC2CCC1C2 (configuration not stated) ?
G9a inh: inactive; BAZ2B block: inactive; PI5P4Ka inh: inactive; PLK1 PBD block: inactive; JMJD2A Tudor: inactive; HP1b chromo inh: inactive

What do the screens show for `COc1cccc(C(C)(O)c2nc(-c3cnc4ccccc4c3)cs2)c1` (configuration not stated)?
PI5P4Ka inh: inactive; PLK1 PBD block: inactive

How did O=C(COC(=O)c1cccc(S(=O)(=O)N2CCCC2)c1)Nc1ccc(Cl)cc1 do in these assays?
PI5P4Ka inh: inactive; PLK1 PBD block: inactive

Results for COc1ccc(C=O)cc1CSc1ccccn1 ?
BAZ2B block: inactive; PI5P4Ka inh: inactive; PLK1 PBD block: 23.8µM; JMJD2A Tudor: inactive; HP1b chromo inh: inactive

How did COc1ccc(Cn2c(=O)n(-c3ccc(F)c(Cl)c3)c(=O)c3c2c2cc(OC)ccc2n3C)cc1 do in these assays?
G9a inh: inactive; BAZ2B block: inactive; JMJD2A Tudor: inactive; HP1b chromo inh: inactive

What do the screens show for `CN1CCN(c2ccc(NC(=S)NC(=O)c3cccc4ccccc34)cc2)CC1`?
G9a inh: 22µM; BAZ2B block: 35µM; PI5P4Ka inh: inactive; PLK1 PBD block: inactive; JMJD2A Tudor: inconclusive; HP1b chromo inh: inconclusive
